MARV entry inh: inhibitors of Marburg virus binding or cell entry | Potency, µM (series often up to 37.8 µM), inactives show at the top dose activity change, negative = inhibition, actives largely listed as inhibitors | 1.8% of 300,000 active | Marburg virus pseudotyped entry inhibition, cell reporter; calls by dose curve; tested in HEK293 cells; also: potency is read from the fitted curve at half-maximal effect
HCMV inh: human cytomegalovirus inhibition; AID 1259415; HFF cells, HCMV-luciferase reporter, 72 h; hits give low values; 4.5% of 410,000 active; activity change, negative = inhibition, % at 57.5 µM; in the data active = activity change below about -60%; inconclusive = no clear call, values can overlap the other calls; inactive = above about -39%
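After 16 h attachment at 37C, HFF cells received test compound and HCMV-luciferase (1 PFU/cell); reporter luminescence read 72 h later, data normalized against buffer-only and known inhibitor Salinomycin.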
FMDV inh: blocks foot and mouth disease virus | 1.2% of 410,000 active | AID 1159524 | Potency, µM (doses to about 57.9 µM), for the others: top-dose activity change, negative = inhibition, actives largely listed as inhibitors | FMDV antiviral cell-based qHTS; calls by dose curve; tested in HEK293T cells; also: read-out not given here; potency is read from the fitted curve at half-maximal effect; nearly all actives have a fitted effect of over 45% in size
LASV entry inh: blocks Lassa virus binding to or entry into cells; AID 540256; 1.2% of 300,000 active; Potency, µM (top dose mostly 37.9 µM), inactives show at the top dose activity change, negative = inhibition, hits mostly inhibitors; Lassa virus pseudotype entry inhibition, cell reporter; calls by dose curve; tested in HEK293 cells; also: potency is read from the fitted curve at half-maximal effect; nearly all actives have a fitted effect of over 50% in size
An asterisk follows results filed as active; [ ] = dose if it differs, or a comment. A selection: hits, their analogues and other compounds. The true share with any hit is near 6.2%. % is scaled to controls: 0 for no effect and ±100 for the full control effect.

Screening COCCN=C1NN=C(c2cc(C)n(CC3CCCO3)c2C)CS1 (stereo unspecified) returned MARV entry inh 5%[46.1 µM], HCMV inh 30 and FMDV inh -30%.
For O=S(=O)(Nc1cccc(-c2cn3cccnc3n2)c1)c1ccccc1 the results were MARV entry inh 7%, HCMV inh -8, FMDV inh -12% and LASV entry inh -17%.
COc1ccc(OC)c(/C=C/C(=O)c2ccc3c(c2)OCCO3)c1 was read as HCMV inh -100* and FMDV inh -9%.
For N#Cc1c(-c2ccc(C(F)(F)F)cc2)cc(-c2ccccc2)[nH]c1=S the results were MARV entry inh inconclusive, HCMV inh -60*, FMDV inh -22% and LASV entry inh 4%.
`CCc1ccc(NC(=O)C(=O)NCC(c2cccnc2)N2CCc3ccccc3C2)cc1` (stereo unspecified) gave HCMV inh -28, FMDV inh 10µM* and LASV entry inh 18%[46.1 µM].
Screening Cc1ccc2nc(Nc3ccc(C)c(F)c3)c3nncn3c2c1 returned MARV entry inh 7%[46.1 µM], HCMV inh -7, FMDV inh -5% and LASV entry inh inconclusive.
Cc1ccc2nc(CNC(=O)c3cc(NC(=O)c4ccccc4)cc4ncn(C5CCCC5)c34)cn2c1 was read as FMDV inh -10%.
`O=C(c1ccco1)N1CCN(C(=O)C2CCCc3c2[nH]c2ccc(Cl)cc32)CC1` (stereo unspecified) gave MARV entry inh 2.8µM*, HCMV inh -38, FMDV inh -13% and LASV entry inh 4.5µM*.
COc1cc2c(cc1OC)-c1c(OC)c(OC)cc3c1[C@H](C2)[N+](C)(C)CC3 was read as MARV entry inh 24%, HCMV inh -74*, FMDV inh inconclusive and LASV entry inh 0%.
COc1ccc(S(=O)(=O)/N=C2/C=CC(=O)C(C)=C2C)cc1 was read as MARV entry inh inconclusive, FMDV inh -10% and LASV entry inh -9%.
For C[C@H]1CN([C@@H](C)CO)C(=O)Cc2cc(NC(=O)CCC(F)(F)F)ccc2O[C@H]1CN(C)S(=O)(=O)c1ccc(F)cc1 the results were HCMV inh -100* and FMDV inh -14%.
`COC(=O)CN1C(=O)CSc2ccc(S(=O)(=O)Nc3ccccc3)cc21` gave HCMV inh -22, FMDV inh 43% and LASV entry inh 11%[46.1 µM].
For CS(=O)(=O)N1CCc2cc(C(=O)Nc3ccc(C(F)(F)F)cc3)ccc21 the results were MARV entry inh 14%[46.1 µM], HCMV inh -63*, FMDV inh -9% and LASV entry inh inconclusive.
`COc1cccc(N2CCN(c3ncnc4c3cnn4-c3ccc(C)cc3C)CC2)c1` gave MARV entry inh -4%, HCMV inh -97* and FMDV inh 4µM*.
Screening Cc1ccc2c(CN3CCN(Cc4ccc5c(c4)OCO5)CC3)cc(=O)oc2c1C returned MARV entry inh -22%, HCMV inh 37 and LASV entry inh -26%.
`CCCNC(=O)c1ccc2c(c1)N=C(CCC)c1ccccc1S2` gave MARV entry inh inconclusive, HCMV inh -86*, FMDV inh -15% and LASV entry inh -17%[46.1 µM].
For CCc1ccc(C(=O)OCC(=O)c2c(N)n(CC(C)C)c(=O)n(C)c2=O)cc1 the results were MARV entry inh inconclusive, HCMV inh -65*, FMDV inh inconclusive and LASV entry inh inconclusive.
For COc1cccc(CSc2nc3ccncc3n2CC(=O)Nc2ccc(OC)c(OC)c2OC)c1 the results were MARV entry inh 18%[46.1 µM], HCMV inh 36, FMDV inh 12% and LASV entry inh inconclusive.
For COC(=O)Cn1c(=NC(=O)c2nc3ccccc3s2)sc2cc(S(N)(=O)=O)ccc21 the results were MARV entry inh 13%, HCMV inh -89*, FMDV inh 0% and LASV entry inh 0%.
`O=C(NN=C(Cc1ccccc1)Cc1ccccc1)c1ccccc1O` gave MARV entry inh inconclusive, HCMV inh -39, FMDV inh -2% and LASV entry inh 7%[46.1 µM].
For O=C(CCCn1c(=S)[nH]c2cc3c(cc2c1=O)OCO3)N1CCN(c2ccc(Cl)cc2)CC1 the results were MARV entry inh inconclusive, HCMV inh -86*, FMDV inh inconclusive and LASV entry inh inconclusive.
COc1ccc(-c2cc(=O)oc3cc(OC(=O)C4CCCCC4)c(Cl)cc23)cc1 was read as MARV entry inh -12%, HCMV inh -91*, FMDV inh -23% and LASV entry inh 4%.
Screening CCOc1ccc(NC(=O)CCCc2nc(-c3cccc(OC)c3)no2)cc1 returned MARV entry inh 0%[46.1 µM], HCMV inh -9, FMDV inh -8% and LASV entry inh 13%[46.1 µM].
Screening FC(F)(F)c1ccc(N2CCOCC2)c(Nc2nc3ccccc3n3cnnc23)c1 returned MARV entry inh 4.1µM*, HCMV inh 25, FMDV inh 0% and LASV entry inh inconclusive.
COc1ccccc1Nc1ccc(Nc2ccccc2OC)nn1 was read as MARV entry inh -10%, HCMV inh -24, FMDV inh 28% and LASV entry inh -20%.
Screening COc1ccc(-c2c(C)nn3c(-c4ccccc4)cc(C)nc23)cc1OC returned MARV entry inh -2%[46.1 µM], HCMV inh -17, FMDV inh inconclusive and LASV entry inh -1%[46.1 µM].
Screening N#Cc1ccc(C(=O)Nc2nc3ccccc3[nH]2)cc1 returned MARV entry inh 10µM*, HCMV inh 90, FMDV inh -4% and LASV entry inh inconclusive.
For O=C(c1cccc(F)c1)N1CCC2(CCCN(Cc3cc(C(F)(F)F)cc(C(F)(F)F)c3)C2)CC1 the results were FMDV inh 2%.
Screening CCN(CC)c1cc(C)c2cc(NC(=O)c3cc(OC)cc(OC)c3)ccc2n1 returned MARV entry inh 0%[46.1 µM], HCMV inh -85*, FMDV inh -24% and LASV entry inh inconclusive.
COc1ccc(-c2csc3ncnc(NCCN4CCOCC4)c23)cc1 was read as MARV entry inh inconclusive, HCMV inh -66*, FMDV inh inconclusive and LASV entry inh inconclusive.
For COc1cccc(C(=O)C[n+]2cccc3cc(OC)ccc32)c1 the results were HCMV inh 24 and FMDV inh -8%.
`Cc1ccc(S(=O)(=O)CCC(=O)Nc2ccc(Br)cc2C)cc1` gave HCMV inh active, FMDV inh -9% and LASV entry inh -4%[46.1 µM].
Screening C=C1C(=O)[C@]23C[C@H]1CC[C@H]2[C@]1(C)[C@@H](OC(C)=O)CC[C@@](C)(C(=O)O)[C@H]1C[C@@H]3OC(C)=O returned HCMV inh -15 and FMDV inh inconclusive.
CCCCCc1c(-c2cccc(F)c2)ncn1CCc1ccccc1OC was read as HCMV inh inconclusive and FMDV inh 22µM*.
For CCOC(=O)c1c(C)[nH]c(-c2csc(N)n2)c1C the results were MARV entry inh inconclusive, HCMV inh -81*, FMDV inh 49% and LASV entry inh inconclusive.
For Cc1c(C(=O)Nc2ccc(F)cc2)oc2ccc(S(=O)(=O)N3CC(C)CC(C)C3)cc12 (stereo unspecified) the results were MARV entry inh inconclusive, HCMV inh -12 and LASV entry inh inconclusive.
`CCC1CN(C(=O)N2CCC(C(=O)NCCCc3ccccc3)CC2)c2cc(C)ccc2O1` (stereo unspecified) gave HCMV inh -16, FMDV inh inconclusive and LASV entry inh inconclusive.
`N#Cc1ccc(OCc2cn(CC(=O)c3ccc(O)cc3)nn2)cc1` gave LASV entry inh 1%[46.1 µM].
`COc1ccc(C(=O)/C=C/C(=O)N(CC(=O)NC2CCCCC2)CC2CCCO2)c(O)c1` (stereo unspecified) gave HCMV inh 56 and FMDV inh 7.9µM*.
